Laboratory results taken from PubChem BioAssay AID2099 (Broad Institute, 2009).
Screen size: about 330,000 compounds; about 230 (0.07%) were called active. This is one part of a sample in which actives are shown more often than they occur. Unmarked numbers belong to inactive results.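 How the source made its calls: active means more than half of a compound's replicate wells show inhibition beyond 50%, single wells judged on their own value; inconclusive means some, but no more than half, of replicates pass 50% inhibition; inactive means no replicate passes 50% inhibition.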

Biological target: Lysine-specific demethylase 4C (Homo sapiens) (UniProt Q9H3R0)
Assay: JMJD2C H3K9me3 demethylation blockers – biochemical, fluorescence, DELFIA europium, primary screen (AID 2099);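 further: signal counts dimethyl H3K9 product captured on neutravidin plate; 0% = median of DMSO wells and 100% = 0.3 times that DMSO median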
Conditions: GST-JMJD2C(1-420) H3K9me3 demethylation, at 2.35 µM, active compounds read high

Sequence of Lysine-specific demethylase 4C (Homo sapiens) (Q9H3R0 1-420 limits assumed): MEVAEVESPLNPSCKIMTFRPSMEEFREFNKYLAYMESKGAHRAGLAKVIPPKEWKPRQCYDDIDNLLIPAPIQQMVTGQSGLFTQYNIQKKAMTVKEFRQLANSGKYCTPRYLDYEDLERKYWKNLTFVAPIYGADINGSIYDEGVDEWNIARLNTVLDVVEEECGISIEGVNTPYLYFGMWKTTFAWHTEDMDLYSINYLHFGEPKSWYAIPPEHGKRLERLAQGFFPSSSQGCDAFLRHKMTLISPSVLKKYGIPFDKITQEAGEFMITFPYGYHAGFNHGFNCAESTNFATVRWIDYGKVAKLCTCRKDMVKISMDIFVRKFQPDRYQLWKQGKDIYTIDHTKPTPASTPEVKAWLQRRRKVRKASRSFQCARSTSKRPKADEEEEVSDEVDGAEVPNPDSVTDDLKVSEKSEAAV

SMILES | inhibition
COc1cccc(OC)c1C(=O)OCC(=O)/C(C#N)=C(\C)N | -25.5%
O=C(Nc1ccc(S(=O)(=O)Nc2ccccn2)cc1)c1ccccc1 | -2.52%
CN1CCN(CC#CCC2(O)c3ccccc3-c3ccccc32)CC1 | -1.35%
CC(=O)Nc1ccc(NC(=O)C(C)OC(=O)C2CC(=O)N(CCc3ccccc3)C2)cc1 (stereo unspecified) | 0.0499%
CCC(C(=O)Nc1ccc(C(C)C)cc1)c1ccccc1 (stereo unspecified) | -16%
CC1CC(C)(C)CC2(C1)NC(=O)N(CC(=O)Nc1nccs1)C2=O (stereo unspecified) | 12%
N#CCc1c(C#N)c(N)nc(N2CCCC2)c1C#N | 1.17%
CC(C)C[C@H](NC(=O)C1CCC(CNC(=O)[C@@H]2CCCN2C(=O)OC(C)(C)C)CC1)C(=O)O (stereo partly specified) | 0.085%
CC1CCN(C(=O)/C(=C\c2ccccc2F)NC(=O)c2ccccc2)CC1 | 0.57%
COc1cc(OC)cc(-c2nnc(N(C)C(=O)c3ccncc3)s2)c1 | -7.55%
c1cc(-c2nn[nH]n2)ccc1CN1CCCCC1 | 12.9%
COc1cccc(NCCC(=O)c2cccc([N+](=O)[O-])c2)c1 | 4.3%
COc1cccc(-c2nnc(N(C)C(=O)c3ccno3)s2)c1 | -39.9%
C=CCn1cc(Cl)cc(C(=O)Nc2ccccc2)c1=O | 3.59%
CCC(c1nnc(SCC(=O)NNC(=O)c2ccccc2)n1Cc1ccccc1)N(C)C (stereo unspecified) | 24.1%
C=CCSc1nc(Cc2ccc(Cl)cc2)nc2ccccc12 | -13.3%
O=C(CN1CCCCCC1)Nc1ccc(Br)cc1Br | 7.23%
CCC(CO)Oc1cc(NCc2ccccc2)c2ncn(C3CCCC3)c2c1 (stereo unspecified) | -1.07%
Cc1[nH]c(C)c(S(=O)(=O)N2CCN(c3cccc(C(F)(F)F)c3)CC2)c1C(=O)N1CCCCC1 | 30%
O=C1CCC(=O)N1CCOP1(=O)COc2ccccc2OC1 | 2.42%
CCCCn1c(N)c(N(CC(C)C)C(=O)c2ccc(-n3c(C)ccc3C)cc2)c(=O)[nH]c1=O | -11.1%
Cc1ccc(NS(=O)(=O)c2ccc(F)cc2)nc1 | -1.74%
O=C(Cc1cccs1)NCc1cccc(C(F)(F)F)c1 | 2.56%

SMILES | inhibition
Cc1noc(C)c1C(=O)OCC(=O)N1CCN(S(=O)(=O)c2ccc3ccccc3c2)CC1 | -0.0421%
COc1cccc(COC(=O)C2CCN(S(=O)(=O)c3cccs3)CC2)c1OC | -2.56%
O=C(CCCOc1ccccc1)NCc1ccco1 | 8.15%
COC(=O)c1c(NC(=O)CN(c2ccc(C)c(C)c2)S(C)(=O)=O)sc2c1CCCC2 | 5.54%
NS(=O)(=O)c1ccc(CNC(=S)NC(=O)c2ccco2)cc1 | 2.82%
Cc1nn(Cc2ccc(F)cc2)c(C)c1NC(=O)c1noc2c1CCc1ccccc1-2 | -8.11%
COCCCn1c(SCC(=O)Nc2oc(C)c3c(C)n[nH]c(=O)c23)nc2sc3c(c2c1=O)CCC3 | -6.89%
CCc1ccc[n+](-c2nc([O-])sc2C=O)c1 | 22.8%
O=c1c2sccc2nc(SCc2cc(=O)n3ccccc3n2)n1-c1ccc(Br)cc1 | -3.21%
CCCC(=O)N1CCC(CCC(=O)NC2CC2)CC1 | 33.1%
Cc1ccc(CSc2nc3[nH]ncc3c(=O)[nH]2)cc1 | -14.5%
NS(=O)(=O)c1ccc(NC(=S)NNC(=O)c2cccs2)cc1 | 0.859%
Cc1cc(NC(=O)CCC(=O)N(Cc2ccccc2)C(C(=O)NC2CCCC2)c2ccc(C)o2)no1 (stereo unspecified) | -25.8%
O=C(NCN1CCN(CCO)CC1)c1cnccn1 | -26.1%
CCOC(=O)c1sc(-c2cccc([N+](=O)[O-])c2)cc1N | 0.615%
Nc1nc(NCC(=O)O)nc(N2CCCCCC2)c1[N+](=O)[O-] | 21.9%
COc1ccc(C)cc1S(=O)(=O)Nc1cc2c3c(c1)CCC(=O)N3CCC2 | -0.171%
Cc1ccc(C(=O)CN2C(=O)NC3(CCOc4ccccc43)C2=O)s1 (stereo unspecified) | 0.803%
C=CCc1cc(S(=O)(=O)c2ccc(O)c(CC=C)c2)ccc1O | 11.5%
CCCCn1c(N)c(N(CC(C)C)C(=O)c2cccc(S(=O)(=O)N3CC(C)OC(C)C3)c2)c(=O)[nH]c1=O (stereo unspecified) | -2.81%
CCCC(=O)N1CCN(c2nnc(-c3ccc(C)cc3)c3ccccc23)CC1 | -13.5%
CCOC(=O)c1ccc(NC(=S)N2CCN(c3ccccn3)CC2)cc1 | 21.6%
O=C(CN1C(=O)NC2(CCCCCC2)C1=O)NCc1ccc(F)cc1 | 2.24%

SMILES | inhibition
O=C(N1CCCCC1)N1CCN(C(=O)N2CCCCC2)CC1 | -0.997%
O=C(N=C1SC2CS(=O)(=O)CC2N1c1ccccc1)c1ccccc1 (stereo unspecified) | 1.92%
CCOC(=O)C1=C(COC(=O)[C@H](C)NS(=O)(=O)c2ccccc2F)NC(=O)NC1C (stereo partly specified) | 0.99%
O=C(N/C(=C\c1ccc([N+](=O)[O-])cc1)C(=O)N1CCOCC1)c1cccc(Br)c1 | -3.44%
O=C(/C=C/c1cccs1)c1cc(Cl)ccc1OC(=O)N1CCOCC1 | 98.5%
CCc1cc2c(=O)n(-c3ccccc3)c(SCC(=O)O)nc2s1 | -0.0126%
COc1ccc(NC(=O)C2CCC(CNc3c(N4CCCCC4)c(=O)c3=O)CC2)c(OC)c1 (stereo unspecified) | -6.37%
CCc1ccc(N2CC(C(=O)N3CCCCCC3)CC2=O)cc1 (stereo unspecified) | 1.98%
COc1ccc(-c2noc(CCCC(=O)NC3CCCC3)n2)cc1OC | 0.509%
COc1ccc([N+](=O)[O-])cc1NC(=O)CC1SC(=Nc2cccc(C)c2C)N(/N=C(\C)c2ccc(C)cc2)C1=O (stereo unspecified) | -21.9%
OC(COc1ccc(CN2CCSCC2)cc1)CN1CCCCC1 (stereo unspecified) | 6.13%
O=C1C=C(c2ccccc2)CCC1 | -14.3%
CC(=O)Nc1ccc(Nc2ncnc3c2nnn3Cc2ccccc2Cl)cc1 | 1.4%
O=C(O)CCCn1cc(NC(=O)COc2cccc(Cl)c2)cn1 | -414%
Cc1ccsc1/C=N/n1c(=S)[nH]nc(C)c1=O | -1.06%
CCCCn1c(N)c(N(CC)C(=O)/C=C/c2ccco2)c(=O)[nH]c1=O | -4.8%
Cc1cc(=O)n2nc(N3CCC(C(=O)Nc4c(F)c(F)c(F)c(F)c4F)CC3)sc2n1 | 1.58%
CC(C)=CCN1CCN(Cc2cc3ccccc3[nH]2)CC1CCO (stereo unspecified) | -4.87%
C/C(=N\NC(=O)COc1ccc(C)cc1[N+](=O)[O-])c1ccc2c(c1)OCCO2 | 9.39%
C[C@H](C(=O)CC(=O)OC(C)(C)C)[C@H](O)c1ccc(C(F)(F)F)cc1 | 1.41%
COc1ccc(NC(=O)CN(C)C(=O)c2cccc(S(=O)(=O)N3CCN(c4ccccc4)CC3)c2)cc1 | 38.9%
O=C(NCc1cccs1)c1ccc(CS(=O)Cc2ccccc2Cl)o1 (stereo unspecified) | -4.03%
COc1cc2c(cc1OC)CC1(CCCCC1)N=C2 | 2.64%

SMILES | inhibition
COc1ccc(-c2nc3n(c(=O)c2C#N)CCS3)c(OC)c1 | -2.02%
N#Cc1c(N2CCCCC2)nc(N)c2c(N)nc(SCC(=O)O)cc12 | 65.6% (active)
Cc1ccc(NC(=O)Nc2ccccc2)c(Br)c1 | 14.6%
CN(C(=O)CSc1cccc[n+]1[O-])C1CCCCC1 | -11.4%
COc1cccc(CN(C)C(=O)CC23CC4CC(CC(C4)C2)C3)c1OC | 8.93%
O=[N+]([O-])c1ncc(Br)cc1Nc1ccccc1 | -32.6%
Cc1ccc2oc(C(=O)N3CCN(C)C[C@@H]3C(C)C)c(C)c2c1 | -21.1%
CCC1(C)N(O)C(C)(C)C(c2ccc(OC)cc2)=[N+]1[O-] (stereo unspecified) | 1.82%
CCOc1ccc(C(C)=O)cc1COC(=O)c1cnc(Cl)c(Cl)c1 | -8.14%
CCCCN(CCCC)CCNC(=O)CN1C(=O)COc2ccc(S(=O)(=O)N3CCOCC3)cc21 | -8.15%
Cc1nnc(SC(C(=O)c2ccccc2)c2ccccc2)[nH]c1=O (stereo unspecified) | -3.86%
COc1ccccc1CCC(=O)NNC(=O)c1ccncc1 | -2.82%
Cc1ccc(NC(=O)Cn2cnc3c(OCc4ccccc4)ncnc32)cc1C | 3.36%
CC(=O)Nc1ccc(NC(=O)CCN2C(=O)C3CC=CCC3C2=O)cc1 (stereo unspecified) | 3.08%
CCCN(CCC)C(=O)C1c2ccccc2Oc2ccccc21 | 8.4%
CCN1CCC2(CC1)N=C(c1ccc(F)cc1)C(=S)N2C(=O)c1ccc(C)cc1 | -5.72%
COc1ccccc1C(=O)Nc1cccc(C(=O)N2CCOCC2)c1 | 4.92%
CN1C(=O)c2ccccc2C(C(=O)NCCCN2CCCC2)C1c1c[nH]c2ccccc12 (stereo unspecified) | -5.55%
CC1CN(C(=O)COC(=O)c2cccc(NS(=O)(=O)c3ccccc3)c2)CC(C)O1 (stereo unspecified) | -11.9%
COc1ccc(C(CC(=O)c2ccccc2)S(=O)(=O)c2ccccc2)cc1 (stereo unspecified) | -0.656%
COc1ccccc1NC1=NC(c2ccc(Cl)cc2)N=C(N)N1 (stereo unspecified) | 0.933%
COc1cc2nc(CN(C)Cc3ccc(F)cc3)[nH]c(=O)c2cc1OC | -7.12%
